The values below come from ChEMBL document CHEMBL4513216, “Probing the Open Global Health Chemical Diversity Library for Multistage-Active Starting Points for Next-Generation Antimalarials” (ACS Infect Dis, 2020).

Structures are written as SMILES. Screen size: about 69,000 compounds; about 8,600 (12%) showed an effect of 50% or more. The list comes from a sample in which strong results are over-represented; it also holds similar structures and randomly drawn compounds.

This test concerns Plasmodium berghei. As to the kind of experiment: Screen against P. berghei liver stage (PbLuc), transformed with Luciferase, at 10uM. It counts as functional, HepG2. The conditions noted are these: tested at 10 uM.
As to `CN(C)C(=O)[C@H]1C[C@@H]2CCN(Cc3ccoc3)C[C@@H]2O1`, the INHIBITION was found to be 34%.
As for `CO[C@@H]1CCC[C@@H](NC(=O)c2cccc(F)c2)[C@H]1O`, the figure is 28.2%.
For the molecule `CNC(=O)N1C[C@@H]2C[C@H](C(=O)Nc3ccccc3)[C@H](C1)O2`, the INHIBITION is given as 62%.
As for `CSCc1cc(F)ccc1CNCc1ncc[nH]1`, the figure is 63.3%.
As for `CCCNC(=O)CCNC(=O)N1CCC(=Cc2ccccc2)CC1`, the INHIBITION came out at 9%.
The same measure for `CN(Cc1noc(C(C)(C)C)n1)CC1CCN(CCO)CC1`: 37.5%; for `O=C(c1ccc(Cn2cc(Br)cn2)cc1)N1CCOCC1`: 37.7%.
On to `O=C(CC1CC1)N1CC[C@H]2[C@@H]1CCC(=O)N2c1cccnc1`, for which the INHIBITION was found to be 58.6%.
For `Cc1nc(N(C)C)nc2c1COCC21CCN(C(=O)NCC(C)C)C1` (configuration not stated), the INHIBITION is reported as -43.8%.
As for `COc1ccc(OCCc2cc(C3CNCCO3)nn2C)cc1` (configuration not stated), the figure is -5.8%; as for `O=C(c1ccon1)N1CCCC(n2cncn2)C1` (configuration not stated), 9.82%.
The same measure for `N#Cc1cc(F)ccc1Cn1cnc(C2CCC2)cc1=O`: 26.6%.
As for `Cc1cc(C)n(CC2CN(Cc3ccc4c(c3)OCCO4)CCO2)n1` (configuration not stated), the figure is 14.3%; as for `CCC1(CC)Cc2ccccc2-c2nc(CN(C)C)nc(O)c21`, 53.7%; as for `CNC(=O)c1cnn2c(C3CCCN3C)ccnc12` (configuration not stated), -6.73%.
Consider `Cc1nn(C)c(C)c1CN(C)C(=O)c1cc(C(F)(F)F)n(C)n1`, for which the INHIBITION is given as 42.45%.
Turning to `Cc1nc2ccccc2c(=O)n1CCCC(=O)N1CCNC(=O)CC1`, the INHIBITION is given as 4.37%.
As for `Cc1cc(SC(C)(C)C)ccc1NCC(=O)NC(N)=O`, the figure is 32%; as for `NC(=O)CN(C(=O)Cc1cccc(C(F)(F)F)c1)C1CCCC1`, -23.1%.
The same measure for `O=C(Cc1ccon1)Nc1cncc(Br)c1O`: -9.23%; for `COCCOCC(=O)NC1CCN(c2ccccn2)CC1`: 51.3%.
In the case of `COC(=O)CCC(=O)N1CCc2[nH]nc(-c3ccc(F)c(F)c3)c2C1`, the INHIBITION came out at 15.9%.
As for `CCOC(=O)Cn1c(=O)[nH]c2cn(-c3ccccc3)c(=O)n21`, the figure is 7.3%; as for `Cc1ccc(C(C)C(=O)N2CCCN(Cc3cscn3)CC2)cc1` (configuration not stated), 15.2%; as for `COc1ccc(COCC(O)CNC(=O)c2ccc(C#N)cc2)cc1` (configuration not stated), 46.2%.
Regarding `O=C(CCn1cncn1)NCC1CCS(=O)(=O)C1` (configuration not stated), the INHIBITION was determined as 84.2%.
As for `O=C(NCCCSc1ccc(F)cc1)C1CCc2cn[nH]c2C1` (configuration not stated), the figure is 50.8%; as for `O=C(c1cnccn1)N1CCC(CN2CCOCC2)CC1`, 30%; as for `CC(Cn1cccn1)NC(=O)NCc1cccnc1OC1CCCC1` (configuration not stated), -21.7%.
As for `CC(C)(C)c1cnc(CN2CCC(NC(=O)CC3CCCC3)CC2)o1`, the INHIBITION was determined as 28.7%.
As for `Cc1cccc(CN2CCC3(CCCN(Cc4cnn(C)c4)C3)C2=O)n1` (configuration not stated), the figure is 0.618%.
As to `CN1CCCc2ccc(S(=O)(=O)NC(=O)C3CC=CC3)cc21`, the INHIBITION was 75.4%.
As for `CCC(NC(=O)Nc1ccc(OC)c(C)c1)c1ccncc1` (configuration not stated), the figure is 26.6%.
On to `Cc1noc([C@@H]2C[C@H]3OCC[C@H]3N(Cc3ccoc3)C2)n1`, for which the INHIBITION is reported as 15.9%.
The same measure for `Cn1cnc2c1CCN(Cc1csc(-c3ccccc3)n1)C2`: 23.6%.
As to `CCn1cnnc1CNS(=O)(=O)N1CCCC1c1ccco1` (configuration not stated), the INHIBITION was -120%.
For the molecule `c1ccc2c(c1)CCN(c1nc(N3CCOCC3)c3nn[nH]c3n1)C2`, the INHIBITION was found to be 54%.
The same measure for `COCCN1C(=O)CCC12CCC(NCc1cccc(C)n1)CC2` (configuration not stated): 41%.
As for `O=C(CN1CCCC1c1cccs1)N1CCc2sccc2C1` (configuration not stated), the figure is 19.2%.
The same measure for `Cc1cccc(CN2C(=O)C[C@H]3[C@@H]2CCN3CC2CC2)n1`: -14.3%; for `Cc1ccc(OCC(C)NS(C)(=O)=O)cc1` (configuration not stated): -1.7%.
On to `CC(Cn1cncn1)NC(=O)NCC(C)(C)c1ccc(F)cc1` (configuration not stated), for which the INHIBITION was found to be 64.5%.
Turning to `CSC1(CNC(=O)NC(C)Cc2cccc(F)c2)CCOCC1` (configuration not stated), the INHIBITION is -12.5%.
As for `Cc1nc(-c2cccc(C(=O)O)c2)c[nH]1`, the figure is -34.8%; as for `CC(=O)N(CCc1nc(-c2cc(C(N)=O)oc2C)cs1)C(C)C`, 74%; as for `Cc1cc(C)n(C2CCCN(C(=O)c3cn4cccnc4n3)C2)n1` (configuration not stated), 31.9%.
The same measure for `O=C(NCCn1ccnc1-c1cc2n(n1)CCCNC2)c1ccncc1`: 32%; for `O=C(NCc1nc(C2CC2)no1)N1CCOC(c2ccccc2F)C1` (configuration not stated): 35%.
As for `COCCOc1cc(C)ccc1NC(=O)N(C)Cc1cnn(C)c1`, the figure is -58%; as for `Cc1cnn(C2CCCN(C(=O)c3cc[nH]n3)C2)c1` (configuration not stated), 64.6%; as for `COC(=O)CCC(=O)N1CCc2nc(C(=O)N3CCOCC3)sc2CC1`, -4.99%.
Take `COc1cc(OC)cc(C2(O)CCN(Cc3nc(C)c(C)o3)CC2)c1`: the INHIBITION turned out to be 22.2%.
With `CNc1nc2cn(C3CC(C)(C)NC(C)(C)C3)c(=O)c-2c[nH]1`, the INHIBITION came out at 25.1%.
As for `Cc1cccnc1CCNC(=O)CC1C(=O)NCCN1CCC(C)C` (configuration not stated), the figure is -23%; as for `Cn1nc(C(=O)N2CCOCC2)c2c1CN(CC1CC1)C2`, 48.4%; as for `CCc1nccn1C1CCCN(C(=O)c2cnn3cccnc23)C1` (configuration not stated), 55.4%.
For the molecule `Cc1ccc(C2CSCCN2CCS(C)(=O)=O)cc1` (configuration not stated), the INHIBITION is given as 34%.
Turning to `Cc1nn(-c2cc(Cl)cc(Cl)c2)c(C)c1CCC(=O)O`, the INHIBITION was 46.1%.
As for `CCCc1nc(CN(CC)C(=O)c2ccc(S(C)(=O)=O)cc2)no1`, the figure is 19.8%; as for `C[C@@H]1CN(Cc2nc(Cc3ccccc3F)no2)C[C@H](C)O1`, 3.93%; as for `CS(=O)(=O)N1CCCC1Cn1cccn1` (configuration not stated), 20.8%.
With `NC(=O)N1CCC2(CCN(Cc3cccc(F)c3)CC2)CC1`, the INHIBITION was -13.2%.
As for `CCc1ccccc1CN1CCn2nc(CNC(C)=O)cc2C1`, the figure is 22%; as for `Cc1ccc(S(=O)(=O)NC[C@H]2OC[C@@H](NCc3ccccn3)[C@@H]2O)cc1`, 38.9%.
As for `O=C(NC1CCCC1)c1ccc(COCC(F)(F)F)o1`, the figure is 31.6%; as for `OCCN1CCCCC1C1OCCO1` (configuration not stated), -45.2%; as for `O=C(NC[C@H]1OC[C@@H](NC2CCCC2)[C@@H]1O)C1CCCC1`, 30.5%.
As for `CC(NC(=O)NCCCn1cncn1)c1ccc(F)cc1` (configuration not stated), the figure is -1.7%; as for `O=C(NC1CCCC1)N1CC[C@H]2[C@H]1CCN2c1nncs1`, 26%.
`CCc1ccc(CCC(=O)N2CCOCC2c2ncon2)cc1` (configuration not stated): the INHIBITION came to 27.9%.
For `CCN1C(=O)CC(c2ccccc2)C12CCN(CC1CCOCC1)CC2` (configuration not stated), the INHIBITION is recorded as 43.2%.
For the molecule `c1cnc(N2CCCC3(COCCN(CC4CC4)C3)C2)nc1` (configuration not stated), the INHIBITION is -6.23%.
The same measure for `Cc1oncc1C(=O)N[C@@H]1CN(c2ncccn2)C[C@@H]2CCCO[C@@H]21`: -34.7%; for `CN1CCOC(CNCc2coc(-c3ccc(Cl)cc3)n2)C1` (configuration not stated): 33.7%.
For the molecule `O=C(NCc1cccnc1OCC(F)(F)F)N1CCOCC1`, the INHIBITION is given as 69.3%.
In the case of `CN(C)Cc1ccnc(C2CN(Cc3c(F)cccc3F)CCO2)n1` (configuration not stated), the INHIBITION was 8.53%.
The same measure for `COc1cccc(OCCn2c(C)c(C)oc2=O)c1`: 31.4%; for `Cc1ccc(-n2c(SCC(=O)O)nnc2-c2ccccc2)cc1`: -12.9%.
The same measure for `OC1(CNC2CCN(c3ccccn3)CC2)CCc2ccccc21` (configuration not stated): 7.31%; for `Cc1cccc(C)c1Nc1noc2c1CN(C(=O)c1c[nH]nc1C)CC2`: 18.34%; for `CN(C)C(=O)NCc1cc2n(n1)CCCN(CC1[C@H]3CNC[C@@H]13)C2` (some centres not stated): -14.6%.
As for `CCN1CCN(C2CCN(Cc3nc(C)c(C)o3)CC2)C1=O`, the figure is 44.1%; as for `c1coc(COCc2ncn3c2CN(Cc2cccs2)CCC3)c1`, 56.7%; as for `O=C(c1ccon1)N1CCCCC1c1nc2cc(F)ccc2[nH]1` (configuration not stated), 62.9%.
On to `O=C(CN1CCc2c(ncn2C2CC2)C1)NC1CCN(C2CC2)CC1`, for which the INHIBITION is 39.2%.
On to `CCc1ccc2nc(NCC(O)CO)cc(C)c2c1` (configuration not stated), for which the INHIBITION is on record as 50.7%.
The same measure for `Cn1c2c(c(=O)n1C)CN(C(=O)c1ccncc1F)CCC2`: 25.8%.
For `CC(=O)N1[C@H](CN(C)C)C[C@@H]2CN(C(=O)c3occc3C)CC[C@@H]21`, the INHIBITION is reported as 12.4%.
`Fc1ccc(CC2CCN(Cc3nccs3)CC2)cc1`: the INHIBITION is given as 38.7%.
With `CC(C)(C)n1ncc2c1NC(=O)CC2c1cccs1` (configuration not stated), the INHIBITION is listed as -0.87%.
The same measure for `CN(C)c1nccc(C2CCN(C3CCCCC3O)CC2)n1` (configuration not stated): 27.6%; for `COCC(=O)N1CCC2(CC1)C(=O)N(Cc1cccnc1)CCN2C`: 43.2%.
As for `CCOC(=O)N1CCN(C(=O)c2ccc3ccn(C)c3c2)CC1`, the INHIBITION is on record as 38.5%.
As for `c1cnnc(N2CCCC(NCc3nnc(-c4ccco4)o3)C2)c1` (configuration not stated), the figure is 31.8%; as for `CCc1cccc(N2CCC(NC(=O)c3ccco3)CC2)c1`, 91.4%.
Consider `Cc1csc(N2CCCN(C(=O)c3ccoc3C)CC2)n1`, for which the INHIBITION was 15.3%.
For the molecule `CCOCCN1CCN(Cc2nnc(C3CC3)o2)CC1CC` (configuration not stated), the INHIBITION turned out to be 0%.
